In the library only some 2.3% were active in any assay of this set; here they are far more common.
M1 PAM = positive allosteric modulators of human M1 muscarinic receptor; P11229; CHO-K1 hM1, Fluo-8 calcium fluorescence, ACh EC20; 0% = ACh EC20, 100% = maximal ACh; activation, % at 3 µM; hit rate 0.088% among 360,000; in the data active = activation above about 19%, passing the limit was not always enough
Target sequence (P11229 whole entry, looked up): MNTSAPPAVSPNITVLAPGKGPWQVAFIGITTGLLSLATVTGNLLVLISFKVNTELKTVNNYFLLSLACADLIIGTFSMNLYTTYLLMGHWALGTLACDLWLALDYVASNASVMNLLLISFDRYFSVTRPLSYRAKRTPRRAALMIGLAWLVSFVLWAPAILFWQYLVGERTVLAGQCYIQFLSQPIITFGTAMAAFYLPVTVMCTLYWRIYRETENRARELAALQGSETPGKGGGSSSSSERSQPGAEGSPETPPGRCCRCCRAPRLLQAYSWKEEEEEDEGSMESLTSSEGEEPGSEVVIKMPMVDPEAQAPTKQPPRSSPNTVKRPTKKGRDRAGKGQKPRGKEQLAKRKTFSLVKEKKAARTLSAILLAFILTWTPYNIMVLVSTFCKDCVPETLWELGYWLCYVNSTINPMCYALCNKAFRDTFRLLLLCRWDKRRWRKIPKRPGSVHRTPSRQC
CHRM1 agonist = agonists of human M1 muscarinic receptor; hit rate 0.33% among 360,000; CHO-K1 hM1, Fluo-8 calcium fluorescence, agonist mode; 0% DMSO, 100% acetylcholine EC100; activation, % at 3 µM; P11229;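 active = activation above the run's mean compound activation plus 3 SD, cut at about 16% in these data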;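 note: peak over basal fluorescence ratio within a 140 s kinetic read after compound addition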
CHRM1 antagonist = antagonists of human M1 muscarinic receptor | P11229 | CHO-K1 hM1, Fluo-8 calcium fluorescence, ACh EC80 antagonist | inhibition, % at 3 µM | hit rate 1.3% among 360,000;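 active = percent inhibition above its own plate's cutoff, namely the mean of that plate's compound wells plus 3 SD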;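 note: peak over basal fluorescence ratio during 140 s after agonist addition; 0% = ACh EC80 plus DMSO and 100% = DMSO alone without agonist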
CHO-K1 Ca antag = counter-screen for M1 antagonists: effect in parental CHO-K1 cells | ATP-induced calcium, Fluo-8 fluorescence | hit rate 0.6% among 360,000 | inhibition, % at 3 µM | AID 602250;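 active = inhibition above a per-plate cutoff, the plate's mean sample inhibition plus 3 SD, cut at about 24% in these data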;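 note: 0% = DMSO plus EC80 ATP and 100% = DMSO alone without ATP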
CHO-K1 Ca ag = nonselective activator or artifact in parental CHO-K1 cells; hit rate 0.48% among 360,000; AID 602248; activation, % at 3 µM; Fluo-8 calcium fluorescence; scaled to maximal ATP response, vehicle zero; in the data active = activation above about 15%;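 note: untransfected CHO-K1 host cells lacking M1 receptor as counterscreen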
CHO-K1 Ca PAM = counter-screen for M1 PAMs: effect in parental CHO-K1 cells. AID 602247. activation, % at 3 µM. ATP EC20, Fluo-8 calcium fluorescence; 0% at ATP EC20, 100% at ATP max. hit rate 0.02% among 360,000;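 active = activation above the run cutoff, the mean activation of all test compounds plus 3 SD, cut at about 40% in these data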;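 note: peak over basal fluorescence ratio in a 140 s read after ATP addition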
Active calls of the source: *; · = no result shown.

SMILES	M1 PAM	CHRM1 agonist	CHRM1 antagonist	CHO-K1 Ca antag	CHO-K1 Ca ag	CHO-K1 Ca PAM
COC1CC2C=C(C)C=CC=CC(=O)NC(c3ccccc3)CC=CCCC(O)CC(=O)C2=C1O (stereo unspecified)	-17.6	12.4	55.7*	23.4	10.0	18.0
CCCCOc1ccc(CN2CCN(CCO)CC2)cc1	-19.2	-7.8	33.0*	-1.0	0.1	1.5
CC(=O)NC1=C(N2CC2C)C(=O)C(NC(C)=O)=C(N2CC2C)C1=O (stereo unspecified)	2.9	-0.6	-3.7	-15.7	0.3	11.7
Cc1ccccc1OP(=O)(Oc1ccccc1C)N1CCOCC1	0.6	-4.7	-3.5	2.8	0.9	10.5
C[N+]1=C(/C=C/Nc2ccccc2)C(C)(C)c2ccccc21	-5.9	-12.1	8.7	16.8	-0.1	1.5
Clc1ccc(OCC#CCN2CCCCCC2)cc1	-21.9	-5.5	48.9*	-14.1	0.9	12.3
O=P(Nc1ccccc1)(Oc1ccccc1)Oc1ccccc1	-17.4	-3.2	36.9*	-3.0	7.0	12.8
CC1CCOC(=O)C=CC=CC(=O)OC2CC3OC4C5OC5(C)C(O)CC4(COC(=O)C1O)C2(C)C31CO1 (stereo unspecified)	5.0	-1.9	-19.0	-14.7	0.9	23.1
CC1(C)OC(c2ccccc2)=C/C(=C/C=C2C(=O)NC(=O)NC2=O)O1	-3.6	16.6*	9.7	4.2	10.5	-2.6
CN1/C(=C\C=Nc2ccccc2)C(C)(C)c2ccccc21	-5.1	-3.3	10.4	3.9	0.8	-17.7
CCc1nc(N2CCNCC2)c(C#N)c2c1CSC(C)(C)C2	-17.8	-6.3	47.1*	7.2	0.3	-7.1
CCC(=O)OC1CCC2C3CCC4CC(=O)C=CC4(C)C3CCC12C (stereo unspecified)	1.3	-3.9	-2.3	-1.9	-0.1	-18.4
CSCCC(c1nnnn1-c1c(C)cccc1C)N1CCC2(CC1)C(=O)NCN2c1ccccc1 (stereo unspecified)	4.2	-1.1	-23.2	-9.9	1.8	14.2
CC(C)CNC(=O)c1c(N)n(Cc2ccc3c(c2)OCO3)c2nc3ccccc3nc12	-15.9	-2.6	40.7*	-9.0	0.6	13.9
O=[N+]([O-])c1cc(Cl)c(Cl)cc1Cl	-13.9	-0.7	22.3*	-16.9	0.2	3.5
COc1ccc(CN2CC=C(c3ccc(F)cc3)CC2)cc1Br	-26.3	-7.4	46.1*	-13.8	1.0	22.9
COc1ccc(C(=O)C2CCCN(Cc3ccc(C)s3)C2)c(OC)c1 (stereo unspecified)	-8.2	-7.0	0.7	-8.5	0.9	10.5
C[N+](C)(C)CCc1ccc(O)cc1	-0.5	35.4*	-7.4	-2.1	0.5	15.2
COc1ccc(C(=O)C2CCCN(Cc3cccc(C)n3)C2)c(OC)c1 (stereo unspecified)	-22.8	-7.0	46.0*	-21.0	4.6	25.1
CC(C)C[C@H]1COc2cc(N3CCN(C)CC3)ccc2S(=O)(=O)N1	·	·	·	-10.6	0.8	9.9
O=C(Nc1cccc(C(F)(F)F)c1)OC1CN2CCC1CC2 (stereo unspecified)	-32.1	-10.8	102.2*	4.0	2.2	-7.3
CC1(C)CSC(=NCc2ccccc2)N1	-16.3	11.8	15.9	20.2	25.8*	-14.1
O=C1NCN(c2ccccc2)C12CCN(C(c1ccnc3ccccc13)c1nnnn1C1CCCCC1)CC2 (stereo unspecified)	-3.0	-5.1	-10.7	-9.8	0.7	3.7
CN1CCN(C(=O)COc2ccc(Oc3ccccc3)cc2)CC1	7.8	-14.5	-2.3	-17.6	2.0	10.3
O=[N+]([O-])c1ccc(Cl)c([N+](=O)[O-])c1	12.3	10.2	-17.7	-4.8	-0.2	-6.5
SMILES	M1 PAM	CHRM1 agonist	CHRM1 antagonist	CHO-K1 Ca antag	CHO-K1 Ca ag	CHO-K1 Ca PAM
Fc1cccc(-c2ccc3c(c2)CN(c2cccc(Cl)c2)Cc2cnnn2-3)c1	2.7	3.0	2.5	21.8	0.0	0.9
COc1ccc(-c2ccc3c(c2)CN(C(=O)C(C)(C)C)Cc2cnnn2-3)cc1	0.8	-7.5	2.5	20.0	2.6	2.6
Cc1cccc(NP(=O)(Oc2ccccc2)Oc2ccccc2)c1C	-16.9	-2.8	29.8*	-4.4	16.8*	16.0
CN1CCN(CCC(=O)OC2CC3CCC(C2)N3C)CC1 (stereo unspecified)	-3.5	-4.3	-10.1	6.5	0.4	-2.5
Cc1ccc(C(=O)C2CN(C)CC2C(=O)c2ccc(C)cc2)cc1 (stereo unspecified)	-6.8	-1.9	13.0	2.8	0.1	-0.7
Cc1nc2cc(-c3ccccc3)nn2c(C)c1CCC(=O)N1CCC2(CC1)OCCO2	2.0	-0.9	3.4	23.9*	0.4	-7.3
CCC(C)(O)C(=O)OC1C(=O)OC2CC3C(C)=CC(O)C(O)C3(C)C3C4(O)OCC23C1C(C)C4O (stereo unspecified)	2.1	-2.2	-6.7	-0.6	0.9	4.5
CC1(O)CCN2C(=O)CCc3cccc1c32 (stereo unspecified)	-2.1	-7.4	5.9	-13.6	0.1	-5.1
CCN(CC)CCOC(=O)c1ccc(N=Cc2c(O)[nH]c(=O)[nH]c2=O)cc1	-15.2	-7.4	22.2*	24.4*	0.3	-6.0
COc1ccc(C(c2nnnn2C2CCCC2)N2CCC3(CC2)C(=O)NCN3c2ccccc2)cc1 (stereo unspecified)	4.9	0.8	-1.0	9.9	0.6	8.5
O=C1NCN(c2ccccc2)C12CCNCC2	6.9	-10.0	-11.1	-19.6	0.7	17.4
CCn1ccnc1CN1CCCC(C(=O)c2cccc(C(F)(F)F)c2)C1 (stereo unspecified)	-27.0	-9.8	77.6*	-4.4	3.5	7.6
CN1CCN(Cc2ccccc2Sc2ccccc2)CC1	-22.4	-9.6	100.5*	-10.4	2.5	10.7
Cc1nc2ncnn2c(C)c1CCC(=O)N1CCC2(CC1)OCCO2	0.4	-2.4	-0.2	3.9	0.1	8.2
CC(C)OCCCNC(=O)c1c(N)n(Cc2cccs2)c2nc3ccccc3nc12	3.9	-0.6	-2.3	25.2*	-0.5	-4.8
CC(C)CCn1c(N)c(C(=O)NCc2cccs2)c2nc3ccccc3nc21	5.7	-3.7	-6.3	-18.1	0.8	17.6
N#CC1=C(N)Oc2c(c(=O)oc3ccccc23)C1c1cccnc1 (stereo unspecified)	5.8	-2.2	-11.5	-10.9	-0.1	5.7
CC(Cc1ccccc1Sc1ccc(O)cc1)N(C)C (stereo unspecified)	-23.0	-4.3	82.8*	-2.7	1.6	8.9

From PubChem BioAssay
